Among the data in PubChem BioAssay (NCATS) are Potency and outcome values, retold here.

Molecules are shown by their SMILES. Inconclusive results are not listed. Where a call stands in place of a potency, no number is given. Activity calls are given as the source filed them. The call rests on the fitted dose curve; in most records, active means well fitted inhibition curve with a large enough effect; inconclusive means small, poorly fitted or top-dose-only effect; inactive means no such curve, though single readings can be large or run the other way.
Potency means the concentration at half of the fitted maximal effect.

The assay concerns Zika virus NS2B-NS3 protease (linked construct). Put plainly: Primary screen NINDS Rhodamine qHTS for Zika virus inhibitors (AID 1347160). Further: nearly all actives have a fitted effect of over 55% in size. The settings on record: purified NS2B-NS3 protease, Rhodamine110 substrate fluorescence; series mostly up to 57.1 µM. The method in brief:
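Single-chain NS2B-NS3 protease, 25 nM, pH 8.0; compounds preincubated 15 min. Activity: Rhodamine110 release from 1.5 microM substrate over 15 min, room temperature, data fitted to 4-parameter Hill.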
With `COc1cc(C(N)=O)nc(-c2ccccn2)c1O`, the Potency entry is “inactive”.
On the same count and under the same terms, the result for `C=C1[C@@H](OC(C)=O)CC[C@@]2(C)[C@@H](OC(C)=O)[C@H](OC(C)=O)C3=C(C)C[C@H](OC(=O)C(C)CC)[C@@H]([C@@H](OC(C)=O)[C@H]12)C3(C)C` (stereo partly drawn) reads “inactive”; that for `COc1ccc(-c2c(C)nn3c(NCCN4CCOCC4)cc(C)nc23)cc1OC`, “inactive”.
Consider `C=C(C(=O)OC[C@H]1O[C@@H](OC(=O)/C=C/c2ccccc2)[C@H](O)[C@@H](O)[C@@H]1O)C(O)CO` (stereo partly drawn), for which the Potency result is “inactive”.
Same read-out and setting: the result for `C=C[C@](C)(O)CC[C@H]1C(C)=CC(=O)[C@H]2C(C)(C)CCC[C@]12C` reads “inactive”.
As to `O=c1[nH]c2cccc(N3CCN(Cc4ccc(-c5ccccc5)cc4)CC3)c2o1`, the Potency entry was “inactive”.
The same measure, in the same setting: the result for `O=S(=O)(c1ccc(Cl)cc1)N1CCN(c2ccnc3cc(Cl)ccc23)CC1` reads “inactive”.
On the same count and under the same terms, the result for `CC(=O)O[C@@]12CO[C@@H]1C[C@H](O)[C@@]1(C)C(=O)[C@H](O)C3=C(C)[C@@H](OC(=O)[C@H](O)[C@@H](NC(=O)OC(C)(C)C)c4ccccc4)C[C@@](O)([C@@H](OC(=O)c4ccccc4)C12)C3(C)C` (stereo partly drawn) reads “inactive”; that for `O=S(=O)(NCc1ccccn1)c1ccc(Br)c2ccccc12`, “inactive”; that for `C=C1C(=O)OC[C@@H]1C/C=C(\C)CC1CC(C)C(=O)O1` (stereo partly drawn), 15.8 µM (active).
Same read-out and setting: next, `C=C1CCN([C@H](C)[C@](O)(Cn2cncn2)c2ccc(F)cc2F)CC1`: “inactive”; `Cc1ccc(C(C)C)c(O[C@@H]2O[C@H](CO)[C@@H](O)[C@H](O)[C@H]2O)c1`: “inactive”; `C[C@@H](Nc1ncnc2[nH]c(-c3ccc(O)cc3)cc12)c1ccccc1`: “inactive”.
Regarding `C/C=C(/C)C(=O)OC1CC(C)(C)CC2C3=CCC4C5(C)CCC(O[C@@H]6O[C@H](C(=O)O)[C@@H](O)[C@H](O)[C@H]6O[C@@H]6O[C@H](CO)[C@H](O)[C@H](O[C@@H]7OC[C@H](O)[C@H](O)[C@H]7O[C@@H]7O[C@H](CO)[C@@H](O)[C@H](O)[C@H]7O)[C@H]6O)C(C)(C)C5CCC4(C)C3(C)C(O)C(O)C12CO` (stereo partly drawn), the outcome is “inactive [at 10.7 µM]”.
As for `CCn1c2ccccc2c2cc(Nc3ccnc(NCCCN4CCOCC4)n3)ccc21`, the Potency result is “inactive”.
Same read-out and setting: next, `C=C1C(=O)OC2/C=C(\C)CC/C=C(\C=O)C(OC)C(OC(=O)C(C)CC)C12` (stereo not drawn): “inactive”; `C=C1/C(=C/C=C2\CCC[C@@]3(C)C2CCC3[C@H](C)/C=C/[C@@H](O)C2CC2)C[C@@H](O)C[C@@H]1O` (stereo partly drawn): “inactive”.
Still for that read-out and setting: next, `Cc1sc2c(c1C)C(c1ccc(Cl)cc1)=N[C@H](CC(=O)NCCCCNC(=O)COc1cccc3c1C(=O)N([C@H]1CCC(=O)NC1=O)C3=O)c1nnc(C)n1-2`: “inactive”.
On the same count and under the same terms, the result for `CC(C)(C)c1ccc2c(c1)CC[C@H]2NC(=O)Nc1cccc2[nH]ncc12` reads “inactive”; that for `CC1CC(=O)C2=C(C1)C1OC1C1(O)C2C(=O)c2cccc(O)c2C1O` (stereo not drawn), “inactive”; that for `COc1ccc(-n2c(SCCCN3C(=O)c4cccc5cccc(c45)C3=O)nnc2-c2ccncc2)cc1`, “inactive”.
Regarding `CC(=O)C1(C)CCC2C3C=C(C)C4=CC(=O)CCC4(C)C3CCC21C` (stereo not drawn), the Potency result was “inactive”.
On the same count and under the same terms, the result for `N#Cc1ccc(-c2ccc(S(=O)(=O)Nc3cccc(N)n3)cc2)cc1` reads “inactive”; that for `CC(=O)OCC(=O)[C@@]12O[C@@H]1C[C@H]1[C@@H]3CC=C4C[C@@H](O)CC[C@]4(C)[C@H]3CC[C@@]12C`, “inactive”.
On the same count and under the same terms, next, `CC1(C)CC[C@]2(C(=O)O)CC[C@]3(C)C(=CCC4[C@@]5(C)C[C@@H](O)[C@H](O)[C@@](C)(CO)C5CC[C@]43C)[C@@H]2[C@@H]1O` (stereo partly drawn): “inactive”.
Same read-out and setting: the result for `C/C(=C\CCC(C)C1=CCC2(C)OC3=C(CC12)C(=O)C(O)CC3)CO` (stereo not drawn) reads “inactive”; that for `CCN(CC)C(=O)c1ccc(Nc2nc(OCC3CCCCC3)c3[nH]cnc3n2)cc1`, “inactive”.
As for `C/C=C(\C)[C@@H]1C(C)=C[C@@H]2[C@H]([C@@H]1/C=C/C=C/C(=O)O)[C@@H](C)CC[C@@H]2O`, the Potency entry is “inactive”.
Same read-out and setting: the result for `COC(=O)c1cc(Br)cnc1N1CCC(NC2CCCCC2)C(O)C1` (stereo not drawn) reads “inactive”; that for `C=C1C(=O)O[C@H]2C1CCC(C)=C1C(=O)C=C(C)[C@@]12O` (stereo partly drawn), “inactive”; that for `CC(C)c1ccc(-c2cc(=O)c3ccccc3o2)cc1`, “inactive”.
Regarding `CCC(C(C)O)n1ncn(-c2ccc(N3CCN(c4ccc(OCC5COC(Cn6cncn6)(c6ccc(F)cc6F)C5)cc4)CC3)cc2)c1=O` (stereo not drawn), the Potency result is “inactive”.
The same measure, in the same setting: next, `COc1c(CCC(=O)O)cccc1O[C@@H]1O[C@H](CO)[C@@H](O)[C@H](O)[C@H]1O`: “inactive”.
